Screening data as filed in PubChem.
LMNA splice mod: modulators of lamin A splicing; HeLa LMNA splicing GFP/RFP minigene ratio, 48 h; Potency, µM (top dose mostly 46.1 µM), for inactives: at the top dose ratio change, negative = inhibition, hits mostly inhibitors; 200,000 tested, 0.01% active; AID 1487; active = well fitted inhibition curve with a large enough effect in the signal ratio, with a control signal flat, not every such curve was filed as active; inconclusive = small, poorly fitted or top-dose-only effect, or effect the other way, or a change in a side signal; the % refers to the signal ratio; note: % is set by controls: 0 for no effect and ±100 for the full control effect
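S3 HeLa cells stably expressing lamin A-EGFP splicing minigene plus DsRed2, 600 cells/well, 48 h compound exposure at 37C. Laser-scanning cytometry; analysed as GFP (500-530 nm)/RFP (575-640 nm) total intensity ratio; 0.5% DMSO vehicle.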
HTT aggregate: inhibitors of mutant huntingtin aggregate formation in PC12 cells | PC12 HttQ103-GFP aggregates, Acumen cytometry, 40 h | Potency, µM (highest dose often 46.1 µM), inactives show at the highest dose activity change, negative = inhibition, hits mostly inhibitors | 220,000 tested, 1.1% active | AID 1688; active = well fitted curve in the direction sought with a large enough effect; inconclusive = small, poorly fitted or top-dose-only effect, or another doubt; inactive = no such curve, though single readings can be large; an effect the other way counts as inactive or inconclusive; note: % is set by controls: 0 for no effect and ±100 for the full control effect; nearly all actives have a fitted effect of over 60% in size
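Steps: seed 1500 PC12 HTTQ103-GFP cells/well; add tebufenozide, 100 nM final; add compound titration; add ATPLite reagent; quantify GFP aggregates by laser scanning cytometry.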
JMJD2E inh: blocks human JMJD2E demethylase activity; JMJD2E catalytic domain, FDH-coupled NADH fluorescence (FDH is formaldehyde dehydrogenase); Potency, µM (highest dose often 57.1 µM), for inactives: at the top dose activity change, negative = inhibition, actives largely listed as inhibitors; B2RXH2; 230,000 tested, 1.6% active;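 note: 0% = wells with enzyme and -100% = buffer wells without enzyme; nearly all actives have a fitted effect of over 50% in size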
Target sequence (B2RXH2 1-337 limits assumed): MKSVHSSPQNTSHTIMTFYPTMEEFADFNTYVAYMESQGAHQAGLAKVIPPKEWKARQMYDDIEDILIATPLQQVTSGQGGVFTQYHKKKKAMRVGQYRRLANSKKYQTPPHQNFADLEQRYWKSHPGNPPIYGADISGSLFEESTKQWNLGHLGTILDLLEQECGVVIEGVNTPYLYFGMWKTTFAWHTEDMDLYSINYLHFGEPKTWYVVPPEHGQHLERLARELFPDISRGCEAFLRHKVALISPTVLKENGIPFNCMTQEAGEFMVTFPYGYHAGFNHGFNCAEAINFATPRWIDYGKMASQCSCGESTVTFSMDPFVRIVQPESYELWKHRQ
HPGD block: inhibitors of human 15-hydroxyprostaglandin dehydrogenase (HPGD). 150,000 tested, 4.3% active. purified HPGD, NADH fluorescence kinetic, PGE2 substrate. AID 894. P15428. Potency, µM, inactives show at the top dose activity change, negative = inhibition, most hits filed as inhibitors; note: % is set by controls: 0 for no effect and ±100 for the full control effect
Target sequence (P15428 whole entry, looked up): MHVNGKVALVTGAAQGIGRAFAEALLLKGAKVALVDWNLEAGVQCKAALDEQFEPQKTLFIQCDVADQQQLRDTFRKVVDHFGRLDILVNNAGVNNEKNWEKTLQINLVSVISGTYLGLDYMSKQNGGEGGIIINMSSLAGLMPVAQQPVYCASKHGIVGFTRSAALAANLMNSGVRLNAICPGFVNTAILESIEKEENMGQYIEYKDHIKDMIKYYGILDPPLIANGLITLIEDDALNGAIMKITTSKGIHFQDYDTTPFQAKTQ
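NADH formation kinetics: reaction with 30 uM PGE2 and 1 mM NAD+ (final), 20 nM enzyme, Tris-HCl pH 8 with Tween 20, after 15 min compound preincubation at room temperature. Fluorescence change, last versus first of five reads.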
ALDH1A1 inh: blocks purified human ALDH1A1 activity. Purified ALDH1A1, NADH fluorescence, propionaldehyde substrate. Potency, µM (top dose mostly 75.3 µM), for the others: at the highest dose activity, negative = inhibition, hits mostly inhibitors. 220,000 tested, 7.3% active. AID 1030;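 note: plate controls were no enzyme wells and a reference inhibitor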
HTT cytoprotect: cytoprotection in Huntington HTT-Q103 PC12 cell model; 230,000 tested, 0.14% active; Potency, µM (highest dose often 56.4 µM), for the others: cytoprotection (ATP increase), hits mostly activators; AID 1471; PC12 HTT-Q103 induced, cytoprotection, ATP luminescence, 40 h; active = well fitted curve in the direction sought with a large enough effect; inconclusive = small, poorly fitted or top-dose-only effect, or another doubt; inactive = no such curve, though single readings can be large; an effect the other way counts as inactive or inconclusive; note: % of control where 0% means no effect; nearly all actives have a fitted effect of over 45% in size
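PC12 cells with ecdysone-inducible HTT exon 1 Q103-GFP, induced with 100 nM tebufenozide and co-treated with library compounds in a dose series (1536-well, 1500 cells/well). Cytoprotection read as ATP content by ATPlite luminescence.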
* hit, by the source's call; [ ] = dose if it differs, or a comment. A selection: hits, their analogues and other compounds. The true share with any hit is near 9.2%. Unless noted, calls come from the whole dose curve; as a rule, active = well fitted inhibition curve with a large enough effect (not every such curve was filed as active); inconclusive = small, poorly fitted or top-dose-only effect, or another doubt; inactive = no such curve, though single readings can be large or run the other way. Potency is the fitted concentration of half-maximal effect.

How did CC(C)(C)C(=O)Nc1nc2c(s1)CN(Cc1ccccc1)CC2 do in these assays?
LMNA splice mod: -26.9%[46 µM]; HTT aggregate: -10.9%; JMJD2E inh: inconclusive; ALDH1A1 inh: 31.6µM*; HTT cytoprotect: -8.6%

What do the screens show for `CSc1cccc(NC(=O)c2nnn(Cc3ccccc3)c2N)c1`?
LMNA splice mod: -0.5%; HTT aggregate: 16.1%; JMJD2E inh: -0.8%; HPGD block: -9.1%; ALDH1A1 inh: -8.6%; HTT cytoprotect: -25.3%

How did COc1cc2c(cc1NC(=O)CSc1nnc(Cc3cccs3)n1C)oc1ccccc12 do in these assays?
LMNA splice mod: 1.5%; HTT aggregate: 0.8%; JMJD2E inh: -3.3%; HPGD block: -17.0%; ALDH1A1 inh: 14.1µM*; HTT cytoprotect: 5.4%[10 µM]

How did COc1ccc(NS(=O)(=O)c2ccc(C)c(NC(=O)c3ccc(C)c(S(=O)(=O)N4CCOCC4)c3)c2)cc1 do in these assays?
LMNA splice mod: inconclusive; HTT aggregate: -20.7%; JMJD2E inh: -21.4%; HPGD block: -9.7%; ALDH1A1 inh: 11.0%; HTT cytoprotect: 6.9%[10 µM]

Results for Cc1cc(C)n(C(=O)CNc2ccc(C)c(C)c2)n1 ?
LMNA splice mod: inconclusive; HTT aggregate: 14.0%; JMJD2E inh: 3.6%; HPGD block: -2.0%; ALDH1A1 inh: 25.1µM*; HTT cytoprotect: 14.5%[1.9 µM]

How did O=C(/C(=N/N=C/c1ccc(O)c(O)c1O)c1ccccc1)c1ccccc1 do in these assays?
LMNA splice mod: inconclusive; HTT aggregate: -12.8%; JMJD2E inh: 0.9%; HPGD block: 2µM*; ALDH1A1 inh: 6.3%; HTT cytoprotect: 16.9%[0.074 µM]

What do the screens show for `COc1ccccc1N1CCN(C(=O)c2ccc3nc(-c4ccco4)c(-c4ccco4)nc3c2)CC1`?
LMNA splice mod: inconclusive; HTT aggregate: -30.3%; JMJD2E inh: inconclusive; HPGD block: -17.3%; ALDH1A1 inh: 12.6µM*; HTT cytoprotect: -11.1%[0.074 µM]

How did COc1ccc(CCNC(=O)CCS(=O)(=O)c2cc3c(cc2Cl)NC(=O)CO3)cc1OC do in these assays?
LMNA splice mod: -5.1%[46 µM]

Results for CCOC(=O)c1ccc(NC(=O)CN2C(=O)CSCC2=O)cc1 ?
LMNA splice mod: -5.0%; HTT aggregate: -12.4%; JMJD2E inh: 5.5%; HPGD block: -6.4%; ALDH1A1 inh: inconclusive; HTT cytoprotect: -8.1%[10 µM]

Results for Cc1ccc(C)c(CN2C(=O)c3ccccc3Sc3ccc(C(=O)NCc4ccc5c(c4)OCO5)cc32)c1 ?
LMNA splice mod: 4.4%[46 µM]

Results for C[C@]12CCC3c4ccc(O)cc4CCC3C1CCC2OC(=O)CCC1CCCC1 (stereo partly specified) ?
JMJD2E inh: -0.8%; HPGD block: -4.0%; ALDH1A1 inh: -4.8%

What do the screens show for `COc1ccc(-c2csc3ncn(-c4ccccc4)c(=O)c23)cc1OC`?
HTT aggregate: -4.3%[9.22 µM]; JMJD2E inh: -0.8%; ALDH1A1 inh: 7.94µM*; HTT cytoprotect: -9.6%[10 µM]

What do the screens show for `O=C1COc2ccc(C(=O)COc3ccc([N+](=O)[O-])cc3)cc2N1`?
HTT aggregate: -14.2%[9.22 µM]; JMJD2E inh: -0.6%; HTT cytoprotect: 0.2%[10 µM]

Results for O=C(CSc1ccccn1)Nc1ccc2c(c1)C(=O)c1ccccc1C2=O ?
LMNA splice mod: -7.1%; HTT aggregate: -14.0%; JMJD2E inh: 0.0%; HPGD block: -9.5%; ALDH1A1 inh: 25.1µM*; HTT cytoprotect: -9.9%[10 µM]

Results for COc1ccc(-n2c(C)nc3cc(C(=O)NC4CCCCCC4)ccc32)cc1 ?
LMNA splice mod: 15.8%[46 µM]

What do the screens show for `O=C(CN1CCN(S(=O)(=O)c2ccc(Cl)s2)CC1)N1CCOCC1`?
HTT aggregate: 5.6%[9.22 µM]; JMJD2E inh: 1.1%; HTT cytoprotect: 15.0%[10 µM]

What do the screens show for `O=C(O)c1cc(N=Cc2ccccc2O)cc(C(=O)O)c1`?
HPGD block: -23.9%; ALDH1A1 inh: -15.6%[13.5 µM]; HTT cytoprotect: 5.3%[10 µM]

Results for CCC1(C)N=C(N)Nc2nc3cc(C)c(C)cc3n21 (stereo unspecified) ?
HTT aggregate: 6.6%[9.22 µM]; JMJD2E inh: 0.3%; HTT cytoprotect: 26.3%[10 µM]

How did O=C1CCC/C1=C/Nc1ccc(Cl)cc1 do in these assays?
HTT aggregate: -19.5%; JMJD2E inh: -0.1%; ALDH1A1 inh: -4.8%; HTT cytoprotect: 7.8%

What do the screens show for `NCCC[C@H](N)CC(=O)N[C@H]1CNC(=O)[C@@H]([C@@H]2C[C@H](O)N=C(N)N2)NC(=O)/C(=C/NC(N)=O)NC(=O)[C@@H](CO)NC(=O)[C@@H](CO)NC1=O`?
LMNA splice mod: inconclusive; JMJD2E inh: 0.4%[25.5 µM]; HPGD block: 2.8%; ALDH1A1 inh: 14.3%[20.9 µM]; HTT cytoprotect: -42.3%[17.1 µM]

What do the screens show for `CS(=O)(=O)Nc1ccc(S(=O)(=O)N2CCCC2)cc1`?
LMNA splice mod: 17.0%[46 µM]; HTT aggregate: 6.4%[9.22 µM]; JMJD2E inh: -15.1%; ALDH1A1 inh: inconclusive; HTT cytoprotect: 11.7%[10 µM]

Results for CCCn1c(C)cc(C(=O)COc2ccc(C)nc2[N+](=O)[O-])c1C ?
LMNA splice mod: -10.2%; HTT aggregate: 17.3%; JMJD2E inh: -0.4%; ALDH1A1 inh: inconclusive; HTT cytoprotect: 15.3%[10 µM]

Results for O=C(N/N=C/c1ccc(O)cc1O)/C(=C/c1ccccc1)CCO ?
LMNA splice mod: inconclusive; HTT aggregate: inconclusive; JMJD2E inh: 15.8µM*; HPGD block: -4.0%; ALDH1A1 inh: -2.9%; HTT cytoprotect: 14.2%[1.9 µM]

What do the screens show for `Cc1sc2ncnc(NCCc3ccc(S(N)(=O)=O)cc3)c2c1C`?
LMNA splice mod: inconclusive; HTT aggregate: 0.708µM*; JMJD2E inh: 3.1%; HPGD block: -14.2%; ALDH1A1 inh: 28.6%; HTT cytoprotect: -10.8%

What do the screens show for `Cc1ccc(OCC(=O)c2cc(C)n(-c3ccccc3)c2C)c([N+](=O)[O-])n1`?
LMNA splice mod: inconclusive; HTT aggregate: inconclusive; JMJD2E inh: -1.6%; HPGD block: -9.9%; ALDH1A1 inh: inconclusive; HTT cytoprotect: -11.5%[1.9 µM]

How did CC1CCCCN1S(=O)(=O)c1ccc(S(=O)(=O)N(Cc2ccccc2)Cc2ccco2)cc1 (stereo unspecified) do in these assays?
LMNA splice mod: -9.6%; HTT aggregate: -19.3%; JMJD2E inh: -5.1%; HPGD block: -11.4%; ALDH1A1 inh: 7.08µM*; HTT cytoprotect: 17.4%[10 µM]

Results for Cc1cccc(C(=O)Nc2sc(C)c(-c3ccccc3)c2C#N)c1 ?
LMNA splice mod: inconclusive; HTT aggregate: 22.4µM*; JMJD2E inh: inconclusive; HPGD block: inconclusive; ALDH1A1 inh: inconclusive; HTT cytoprotect: -53.9%

What do the screens show for `CC(C)OCCCNC(=O)c1ccc2c(=O)n(Cc3ccc4c(c3)OCO4)c(=S)[nH]c2c1`?
HTT aggregate: 7.1%; JMJD2E inh: -0.6%; ALDH1A1 inh: 13.3%; HTT cytoprotect: -4.8%
